Source: PubChem BioAssay
MEKK3 PB1 HTS: raises or lowers MEK5 binding to the human MEKK3 PB1 domain. bead-based flow cytometry, Alexa488-MEK5 binding to MEKK3; actives lie on both sides; 0 = blocked by unlabeled MEK5, 100 = vehicle. Q99759. AID 1529. actives 1.4% (n = 290,000). binding response (% of control), % at 10 µM;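 active = binding response more than 3 SD above or below the average of its plate-row segment, actives on both sides; inconclusive = wells at one plate position flagged as instrument error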;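 also: Alexa488 bead fluorescence after subtracting the streptavidin-only scavenger bead signal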
Target sequence (Q99759 whole entry, looked up, the tested form may be a part): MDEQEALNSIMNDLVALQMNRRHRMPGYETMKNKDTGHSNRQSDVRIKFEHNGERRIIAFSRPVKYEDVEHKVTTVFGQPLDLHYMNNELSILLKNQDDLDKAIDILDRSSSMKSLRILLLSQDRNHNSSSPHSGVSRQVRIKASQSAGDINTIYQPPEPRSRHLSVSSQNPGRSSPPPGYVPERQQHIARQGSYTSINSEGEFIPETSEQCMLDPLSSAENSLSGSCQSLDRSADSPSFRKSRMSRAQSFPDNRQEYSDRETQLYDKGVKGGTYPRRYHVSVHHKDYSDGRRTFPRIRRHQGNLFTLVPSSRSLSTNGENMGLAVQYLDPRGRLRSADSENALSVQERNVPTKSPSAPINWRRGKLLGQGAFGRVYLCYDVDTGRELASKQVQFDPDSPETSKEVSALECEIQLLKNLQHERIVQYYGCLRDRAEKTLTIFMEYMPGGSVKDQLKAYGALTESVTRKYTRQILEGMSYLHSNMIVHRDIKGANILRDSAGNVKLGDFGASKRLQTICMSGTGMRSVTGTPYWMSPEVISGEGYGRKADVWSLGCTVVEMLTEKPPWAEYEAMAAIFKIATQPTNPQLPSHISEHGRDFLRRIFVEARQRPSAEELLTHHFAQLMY
dFosB activator: enhances mouse delta FosB homodimer DNA binding; P13346; purified delta FosB, TAMRA-CDK5 oligo fluorescence polarization; percent of positive-control signal above neutral wells; activation, % at 25 µM; actives 0.99% (n = 340,000);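 active = mean activation above about 17%, with every replicate also reaching it, limit read from the data, passing the limit was not always enough; inconclusive = only one of the two conditions met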
DNA FID counter: counter-screen for HCV NS3 helicase inhibitors: DNA intercalator displacement; DNA fluorescent intercalator displacement, fluorescence; inhibition, % at 7.9 µM; AID 1845; actives 0.17% (n = 290,000); in the data active = inhibition above about 37%;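 also: 0% = vehicle and 100% = reference compound; higher means more ethidium bromide displaced from hairpin DNA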
MEKK2wt PB1 HTS: raises or lowers MEK5 binding to wildtype human MEKK2 PB1 domain; AID 1531; binding response (% of control), % at 10 µM; actives 1.1% (n = 290,000); bead flow cytometry, Alexa488-MEK5 binding to MEKK2 WT; actives lie on both sides; Q9Y2U5; in the data active = binding response below about 67% or above about 130%; inconclusive = no clear call, values can overlap the other calls; inactive = in between
MEKK2 mut-MEK5: signal of MEK5 binding to mutant human MEKK2 PB1 domain. bead flow cytometry, Alexa488-MEK5 binding to MEKK2 mutant. percent response, % at 10 µM. actives 0.35% (n = 290,000); in the data active = percent response above about 24%, passing the limit was not always enough
MEKK2wt confirm: raises or lowers MEK5 binding to wildtype human MEKK2, retest; shares compounds with MEKK3 PB1 HTS; bead flow cytometry, Alexa488-MEK5 binding to MEKK2 WT; actives lie on both sides; binding response (% of control), % at 10 µM; actives 2.4% (n = 5,900); in the data active = binding response below about 16% or above about 210%; inactive = in between
MEKK2mut confirm: signal of MEK5 binding to mutant human MEKK2, retest; AID 1893; percent response, % at 10 µM; actives 2% (n = 5,900); shares compounds with MEKK3 PB1 HTS; bead flow cytometry, Alexa488-MEK5 binding to MEKK2 mutant; in the data active = percent response mostly above about 71%, no sharp cut-off; inactive = mostly below about 38%;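 also: higher means compound restores mutant binding toward wildtype level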
MEKK3 confirm: MEKK3-MEK5 PB1 inhibition, single concentration confirmation; shares compounds with MEKK3 PB1 HTS; bead flow cytometry, Alexa488-MEK5 binding to MEKK3; stronger effect = lower value; actives 1.8% (n = 5,900); binding response (% of control), % at 10 µM;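 active = binding response below 72% of control, or above a set upper limit, though filed actives all read lower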;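 also: 100% = DMSO only wells and 0% = binding blocked by excess unlabeled MEK5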
* hit, by the source's call; ? = inconclusive; . = no result given; [ ] = remark or other dose. Sampled rows, rich in hits. Any-hit rate of the full collection: about 2.9%.

SMILES	MEKK3 PB1 HTS	dFosB activator	DNA FID counter	MEKK2wt PB1 HTS	MEKK2 mut-MEK5	MEKK2wt confirm	MEKK2mut confirm	MEKK3 confirm
Cc1cc(C2=NNC(=NC3CC3)SC2)c(C)n1-c1c(C)n(C)n(-c2ccccc2)c1=O	104.0	-13.2	-13.1	101.0	0.0	.	.	.
O=[N+]([O-])c1cccc(C=Nc2cc3c(cc2Br)OCCO3)c1	125.0	2.7	-2.1	104.0	0.0	.	.	.
CC1CCCC/C1=N\NC(=S)Nc1cccnc1 (stereo unspecified)	4.0*[inhibitor]	-5.0	-9.2	6.0*[inhibitor]	-45.0	107.0	10.0	101.0
CN(CCCCCNC(=O)/C=N/O)Cc1ccccc1	101.0	.	-0.5	115.0	14.0	.	.	.
CCCCCCCCCCOC(=O)Cn1c(COc2ccc(Cl)cc2)[n+](C)c2ccccc21	115.0	-118.4	14.7	349.0*	101.0*	204.0	54.0	108.0
COc1cc(N2CCCC2)c(OC)cc1/C=C(/C#N)c1ccc(Br)cc1	103.0	-14.5	4.4	106.0	189.0*	101.0	3.0	96.0
COc1cccc2sc(N(CCCN(C)C)C(=O)c3sc4ccccc4c3Cl)nc12	119.0	4.8	1.7	211.0*	63.0*	125.0	16.0	108.0
CC(C)(O)C#Cc1ccc(C(=O)N2CCCC(CNS(=O)(=O)c3cccs3)C2)o1 (stereo unspecified)	101.0	-4.3	-27.7	105.0	3.0	.	.	.
CCN1CCN(C(=O)c2ccccc2N(Cc2ccccc2)S(=O)(=O)c2ccc(C)cc2)CC1	100.0	-6.7	4.9	109.0	3.0	.	.	.
O=[N+]([O-])c1ccc(/C=C/C2=NN(c3ccccc3)C(c3ccco3)C2)o1 (stereo unspecified)	15.0*[inhibitor]	-9.8	-3.8	.	44.0	29.0	-52.0	20.0*
COc1ccc(-c2cc(C(=O)Nc3cc(OC)cc(C(=O)Nc4cccc(C(F)(F)F)c4)c3)[nH]n2)cc1	110.0	7.8	.	106.0	5.0	.	.	.
Cc1nc2ccc(NS(=O)(=O)c3c(F)cc(F)cc3Br)cc2s1	.	-8.1	.	.	.	.	.	.
O=C(N/N=C/c1ccco1)C(O)c1ccccc1 (stereo unspecified)	101.0	0.8	-6.2	103.0	-14.0	.	.	.
C=CCc1ccccc1OCC(O)CN1CCN(CCN2C(=O)c3cccc4cccc(c34)C2=O)CC1 (stereo unspecified)	111.0	47.1*	13.8	193.0*	23.0	155.0	17.0	105.0
O=C1c2cc(Cl)ccc2OC2(CCNCC2)C12CC(c1ccc(Cl)cc1)=NO2 (stereo unspecified)	115.0	-16.1	.	162.0*	20.0	133.0	15.0	103.0
COc1ccc(S(=O)(=O)N2CCOC2CNC(=O)C(=O)NCc2ccco2)cc1OC (stereo unspecified)	108.0	-6.7	-8.5	99.0	10.0	.	.	.
CCCOc1ccc(C(=O)NCC(c2cccs2)N(C)C)cc1OC (stereo unspecified)	146.0*	1.2	3.8	108.0	7.0	118.0	17.0	104.0
Cc1cccc(NC(=O)CC2CCC2)c1	2.0*[inhibitor]	5.2	-1.1	-1.0*[inhibitor]	-26.0	106.0	4.0	102.0
COc1cccc(C(C(=O)NCc2ccco2)N(C(=O)Cn2nnc3ccccc32)C2CC2)c1OC (stereo unspecified)	82.0*[inhibitor]	-4.6	-31.1	87.0	-16.0	105.0	3.0	103.0
Nc1ccc2nc(CCCCCCCCc3nc4ccc(N)cc4[nH]3)[nH]c2c1	107.0	2.0	9.0	140.0*	9.0	147.0	36.0	102.0
CCN1CCN(Cc2ccc(NC(=O)c3ccc(C)c(NC(=O)C[C@@H]4NC(=O)[C@H](Cc5ccccc5)NC4=O)c3)cc2C(F)(F)F)CC1	93.0	-1.2	.	97.0	-8.0	.	.	.
S=C1NCCc2ccc(Cl)cc2C1c1ccccc1 (stereo unspecified)	105.0	2.9	-6.1	100.0	4.0	.	.	.
O=C(/C=C/c1cccc([N+](=O)[O-])c1)NCCSCc1ccc(Cl)cc1Cl	130.0*	-4.0	0.6	113.0	1.0	121.0	5.0	101.0
Clc1nc2nc3n(c2nc1Cl)CCC3	98.0	-1.3	0.5	100.0	3.0	.	.	.
CN1/C(=C\C=Nc2cc(S(=O)(=O)N3CCOCC3)ccc2N2CCOCC2)C(C)(C)c2ccccc21	137.0*	-0.4	-3.3	111.0	0.0	124.0	10.0	104.0
SMILES	MEKK3 PB1 HTS	dFosB activator	DNA FID counter	MEKK2wt PB1 HTS	MEKK2 mut-MEK5	MEKK2wt confirm	MEKK2mut confirm	MEKK3 confirm
O=C(NCC(Cl)c1ccc2ccccc2c1)c1c(F)cccc1F (stereo unspecified)	100.0	-7.7	9.4	99.0	1.0	.	.	.
COc1ccc(NS(=O)(=O)c2nnc(NC(=O)c3ccccc3F)s2)cc1	103.0	-2.0	-6.7	101.0	0.0	.	.	.
OC(COC(c1ccc(Cl)cc1)c1ccc(Cl)cc1)CN1CCc2ccccc2C1 (stereo unspecified)	110.0	1.0	14.6	164.0*	14.0	203.0	63.0	113.0
CCCCNC(=S)N(C)/N=C/c1ccc(OCC(=O)Nc2c(C)cc(C)cc2C)c(OC)c1	129.0*	-0.4	-14.8	98.0	-1.0	107.0	0.0	104.0
C(=C\c1ccco1)/C1=NN(c2ccccc2)C(c2ccco2)C1 (stereo unspecified)	129.0*	-10.8	-17.0	78.0	2.0	98.0	-3.0	102.0
CCCCN(CC)CCNC(=O)c1nn(-c2ccc(OC)cc2)c(=O)c2c1c1ccccc1n2C	107.0	-15.9	12.9	144.0*	16.0	134.0	25.0	111.0
CC(=O)c1sc(NC(=O)COc2ccc(Cl)cc2C)nc1C	99.0	9.8	0.3	100.0	1.0	.	.	.
NC(=NCCCCCCN=C(N)/N=C(\N)Nc1ccc(Cl)cc1)/N=C(\N)Nc1ccc(Cl)cc1	113.0	5.7	59.3*	345.0*	96.0*	268.0*	121.0*	113.0
CCNC(=S)N/N=C/c1ccc(OCC(=O)Nc2ccc(OC)cc2)c(OC)c1	103.0	3.2	-7.8	102.0	1.0	.	.	.
Cc1cccc(-n2ncc3c2CCCC3NC(=O)Cc2c(C)noc2C)c1C (stereo unspecified)	94.0	-9.6	-30.1	97.0	0.0	.	.	.
Cc1cccc2sc(N(CCCN(C)C)C(=O)c3sc4ccccc4c3Cl)nc12	109.0	-37.9	4.0	197.0*	53.0*	137.0	27.0	106.0
CCN(CC)C(=O)CSc1nc2ncc(Br)cc2[nH]1	106.0	-5.6	-0.7	106.0	23.0	.	.	.
COc1ccc(Cl)cc1NC(=O)NCCN1CCCCC1	103.0	-4.1	12.9	106.0	3.0	.	.	.
COc1ccc2c(/C=C/c3cc[n+](C)cc3)c[nH]c2c1	104.0	2.4	5.2	168.0*	48.0*	101.0	-1.0	93.0
